Data: PubChem BioAssay AID2620 (National Center for Advancing Translational Sciences (NCATS), 2010)
Inconclusive results are not listed. Calls of active or inactive are those of the source. Calls come from the whole dose curve; as a rule, active = well fitted curve in the direction sought with a large enough effect; inconclusive = small, poorly fitted or top-dose-only effect, or another doubt; inactive = no such curve, though single readings can be large or run the other way.

Biological target: Pyruvate kinase PKM (Homo sapiens) (UniProt P14618)
Sequence (P14618 whole entry, looked up, canonical isoform): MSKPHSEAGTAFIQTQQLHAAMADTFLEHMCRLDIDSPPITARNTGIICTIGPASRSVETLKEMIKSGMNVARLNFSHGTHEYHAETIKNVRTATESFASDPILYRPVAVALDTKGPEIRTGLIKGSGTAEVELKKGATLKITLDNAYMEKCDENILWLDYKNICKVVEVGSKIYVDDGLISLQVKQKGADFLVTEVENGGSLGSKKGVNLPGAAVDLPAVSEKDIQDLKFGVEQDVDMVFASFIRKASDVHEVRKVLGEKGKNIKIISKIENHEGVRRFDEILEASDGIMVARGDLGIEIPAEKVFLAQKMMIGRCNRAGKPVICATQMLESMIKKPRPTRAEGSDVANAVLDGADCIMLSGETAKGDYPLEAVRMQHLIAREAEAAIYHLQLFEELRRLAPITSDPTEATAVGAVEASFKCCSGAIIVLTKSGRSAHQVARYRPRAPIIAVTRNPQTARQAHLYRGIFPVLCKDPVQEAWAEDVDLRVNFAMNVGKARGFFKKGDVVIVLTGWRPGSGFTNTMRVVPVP
Test: Secondary LDH Assay for Activators of Human Pyruvate Kinase M1 Isoform: for Probe SAR
Conditions: purified hPK-M1, LDH-coupled NADH fluorescence kinetic; series mostly up to 58.2 µM
Description: NIH Chemical Genomics Center [NCGC]
Matthew G. Vander Heiden, M.D., Ph.D. [Harvard Medical School, 77 Avenue Louis Pasteur, Boston, MA 02115]
Human pyruvate kinase […] (hPK-M1)enzyme was supplied as a highly purified (>95% pure) preparation from Harvard Medical School and a secondary assay was used to evaluate compounds. This assay couples the formation of pyruvate from […] using lactate dehydrogenase (LDH) and NADH. The depletion of NADH is followed in a fluorescent-based kinetic assay that follows the formation of pyruvate to lactate, as catalyzed LDH. Pyruvate kinase substrates, PEP and ADP, were present in the assay at 0.1 mM and 4 mM respectively. In this kinetic assay initial rates were determined by following the fluorescence of NADH depletion.
NCGC Assay Protocol Summary:
Three uL of substrate mix (final concentration, 50 mM Tris-Cl pH 8.0, 200 mM KCl, 15 mM MgCl2, 0.1 mM PEP, 4.0 mM ADP, and 0.2 mM NADH) was dispensed into black-solid 1536 well plates. 23 nL of compounds were delivered by a pin tool and 1 uL of enzyme mix (final concentrations, 10 nM hPK-M1 and 1 uM of LDH) was added. Plates were immediately placed in ViewLux (Perkin Elmer) and NADH fluorescence was determined at 30 second exposure intervals for between 3 and 6 minutes. Data were normalized to the uninhibited controls.

outcome, inactive:
Cc1ccc(Nc2c(-c3ccc(C)o3)nc3ccccn23)cc1
Cc1ccc(NS(=O)(=O)c2cc3c(cc2N(C)C)NC(=O)CC3)cc1C
Cc1ccccc1OC1=NS(=O)(=O)c2ccccc21
O=S(=O)(c1ccc2c(c1)OCCO2)N1CCN(S(=O)(=O)c2c(F)cccc2F)CC1
Cc1ccc(NS(=O)(=O)c2cccc(C(=O)O)c2)cc1C
Cc1ccc2nc(-c3ccc(C)o3)c(Nc3ccc4c(c3)OCO4)n2c1
COc1cccc(NS(=O)(=O)c2ccc3c(c2)CCC(=O)N3)c1
O=C1c2ccccc2C(=O)N1c1cncc2ccccc12
Cc1ccc(Cl)cc1NS(=O)(=O)c1cc2c(cc1F)NC(=O)CC2
O=C1c2ccccc2C(=O)N1c1cccc2ccncc12
O=C1CCc2cc(S(=O)(=O)Nc3cccc(C(F)(F)F)c3)ccc2N1
COc1cc(F)c(S(=O)(=O)N2CCCN(S(=O)(=O)c3cccc(N)c3)CC2)c(F)c1
O=C1CCc2cc([S+](=O)([O-])NC3CCOCC3)ccc2N1
CC(=O)N1c2ccc(S(=O)(=O)Nc3ccc(C)c(C)c3)cc2CC1C (stereo not given)
CN(C)c1cccc(S(=O)(=O)N2CCCN(S(=O)(=O)c3ccc4c(c3)OCCO4)CC2)c1
O=C1CCc2cc([S+](=O)([O-])Nc3ccc(N[S+](=O)([O-])c4ccc5c(c4)CCC(=O)N5)cc3)ccc2N1
CSc1cc2c(s1)c1cnn(Cc3cccc(N)c3)c(=O)c1n2C
O=C1CCc2cc(S(=O)(=O)Nc3ccc(F)cc3)ccc2N1
Cc1ccc(NS(=O)(=O)c2cc3c(cc2Cl)CCC(=O)N3)cc1C
CNc1cccc(S(=O)(=O)N2CCN(S(=O)(=O)c3ccc4c(c3)OCCO4)CC2)c1
Cc1ccc(NS(=O)(=O)c2cc3c(cc2Br)NC(=O)CO3)cc1C
O=C1c2ccccc2C(=O)N1c1cccc2cnccc12
O=C1CCc2cc(S(=O)(=O)Nc3ccc(-c4ccccc4)cc3)ccc2N1
Cc1ccc(NS(=O)(=O)c2cc3c(cc2C)OCC(=O)N3)cc1C
Cc1ccc(-c2nc3cnccn3c2Nc2ccc(C(C)C)cc2)o1
Cc1ccc(NS(=O)(=O)c2cc3c(cc2Cl)CCC(=O)N3)cc1Cl
Cc1cc(NS(=O)(=O)c2ccc3c(c2)CCC(=O)N3)ccc1F
O=C1NS(=O)(=O)c2ccccc21
O=C1CCc2cc(S(=O)(=O)Nc3cccc(Cl)c3)ccc2N1
Cc1ccc2nc(-c3ccc(C)o3)c(Nc3ccc(Cl)cc3)n2c1
Cc1cc(N2C(=O)c3ccccc3C2=O)n[nH]1
O=C1CCc2cc(S(=O)(=O)Nc3cccc(-c4ccccc4)c3)ccc2N1
O=C1c2ccccc2C(=O)N1c1cccc(=O)[nH]1
Cc1ccc(NS(=O)(=O)c2cc3c(cc2-c2ccco2)NC(=O)CO3)cc1C
CC(=O)N1CCCc2cc(S(=O)(=O)Nc3ccc(C)c(C)c3)ccc21
Cc1ccc(NS(=O)(=O)c2ccc3c(c2)CCN(C(=O)C(F)(F)F)C3)cc1C
Cc1ccc(NS(=O)(=O)c2ccc3c(c2)CCC(=O)N3)cc1
O=C1CCc2cc(S(=O)(=O)Nc3ccc4ncccc4c3)ccc2N1
Cc1ccc(Nc2c(-c3ccc(C)s3)nc3cccc(C)n23)cc1
Cc1ccc(NS(=O)(=O)c2cc3c(cc2-c2ccsc2)NC(=O)CO3)cc1C
